Compound activity deposited in PubChem BioAssay by National Center for Advancing Translational Sciences (NCATS).
A selection: hits, their analogues and other compounds. The true share with any hit is near 4.6%.
Vaccinia mCherry: qHTS for Stage-Specific Inhibitors of Vaccinia Orthopoxvirus: mCherry Reporter Primary qHTS. Vaccinia virus mCherry reporter infection, fluorescence. Potency, µM (series often up to 36.5 µM), actives largely listed as inhibitors. 0.63% of 310,000 active. AID 720579, 2013; calls by dose curve; tested in A549 cells; further: nearly all actives have a fitted effect of over 35% in size
Marburg entry inh: qHTS for inhibitors of binding or entry into cells for Marburg Virus | Marburg virus pseudotyped entry inhibition, cell reporter | Potency, µM (series often up to 37.8 µM), actives largely listed as inhibitors | 1.8% of 300,000 active | AID 540276, 2011; calls by dose curve; tested in HEK293 cells
Vaccinia Venus: qHTS for Stage-Specific Inhibitors of Vaccinia Orthopoxvirus: Venus Reporter Primary qHTS; Vaccinia virus Venus reporter expression, fluorescence; Potency, µM (top dose mostly 36.5 µM), actives largely listed as inhibitors; 0.46% of 330,000 active; AID 720580, 2013; calls by dose curve; tested in A549 cells; further: nearly all actives have a fitted effect of over 30% in size
Lassa entry inh: qHTS for Inhibitors of binding or entry into cells for Lassa Virus. Lassa virus pseudotype entry inhibition, cell reporter. Potency, µM (top dose mostly 37.9 µM), actives largely listed as inhibitors. 1.2% of 300,000 active. AID 540256, 2011; calls by dose curve; tested in HEK293 cells; further: nearly all actives have a fitted effect of over 50% in size
HCV inh: qHTS Assay for Inhibitors of Hepatitis C Virus (HCV) | Huh7.5.1 HCVcc-Cre infection, luciferase reporter, 44 h | AID 651820, 2012 | 3.4% of 340,000 active | Potency, µM (doses to about 41.8 µM), usual class: inhibitors; active means well fitted inhibition curve with a large enough effect; inconclusive means small, poorly fitted or top-dose-only effect, or another doubt; inactive means no such curve, though single readings can be large or run the other way
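1,000 cells/well; 4 h culture; + compound; + HCVcc-Cre (~0.5 moi); 44 h; luciferase substrate, RT 15 min; read 15 sec.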
Numbers stand for hits; 0 = inactive; ? = inconclusive; - = no result given.

SMILES | Vaccinia mCherry | Marburg entry inh | Vaccinia Venus | Lassa entry inh | HCV inh
O=C(O)c1cc2c(s1)-c1ccccc1OC2 | - | ? | 0 | 0 | 0
CCOc1ccc(Oc2c(/C=N/NC(N)=O)c(C)nn2-c2ccccc2)cc1 | 0 | ? | 0 | 0 | 0
CCCc1nc2ccccc2c(=O)n1CCc1ccccc1 | 0 | ? | 0 | 2.5µM | ?
O=C(CSc1nccn1Cc1ccc(F)cc1)Nc1ccc2c(c1)OCCO2 | 0 | - | 0 | 0 | -
O=C(Nc1ccccc1SC(=O)c1ccccc1)c1ccccc1 | 0 | - | 0 | - | -
N#C/C(=C\c1ccc(-c2ccc(Br)cc2)o1)C(=O)NCCc1c[nH]c2ccccc12 | ? | ? | 0 | ? | 22µM
CCOC(=O)c1c(NC(C)=O)sc2c(OCC(O)CNC(C)(C)C)c(Br)ccc12 (stereo unspecified) | - | - | - | - | 4.5µM
Cc1cccc(Nc2nc(-c3ccccn3)cs2)n1 | - | ? | - | ? | 7.1µM
O=S1(=O)C=C(SCCN2CCCCC2)c2ccccc21 | 0 | 0 | 0 | 0 | 0
COc1ccc(-c2cc(C)no2)cc1S(=O)(=O)Nc1cccc(C)c1 | - | - | - | - | 10µM
CC(=O)N1CCc2c(sc3c2c(=O)n(Cc2ccccc2)c(=O)n3Cc2ccccc2Cl)C1 | 0 | 0 | 0 | - | -
O=C(Oc1c(CN2CCOCC2)cc(Cl)c2cccnc12)c1cccs1 | ? | 10µM | ? | ? | ?
CC(C)C1Nc2ccc(S(N)(=O)=O)cc2C2C=CCC21 (stereo unspecified) | 0 | 0 | 0 | 0 | 11µM
CC(=O)N1CCC[C@H]1C(=O)NCC1Cc2cc(F)cc(-c3ccc(F)c(C)c3)c2O1 (stereo partly specified) | 0 | - | 0 | - | -
COCC(=O)Nc1cc(C(=O)N2CCN(c3ccccc3)CC2C)c2c(c1)nc(-c1ccncc1)n2C (stereo unspecified) | 0 | - | 0 | - | -
COc1ccc(N(CC(C)C)S(=O)(=O)c2nnc(NC(=O)c3cccs3)s2)cc1 | 0 | - | 0 | 0 | -
CCOc1ccc(-c2nc(Cn3c(=O)cc(-c4ccccc4)c4c(C)nn(C)c43)c(C)o2)cc1 | 0 | - | 0 | 0 | -
CCN(CC)CCn1c(=O)n(-c2ccc(Cl)cc2)c(=O)c2c3c(sc21)CN(C)CC3 | - | - | - | - | 4µM
Cc1nnsc1S(=O)c1ccc(Cl)c(Cl)c1 (stereo unspecified) | - | - | - | - | 0
CCCn1c(NC(=O)c2cccc(C)c2C)nc2ccccc21 | - | ? | - | 0 | 11µM
N#Cc1c(NC(=O)CSc2nc(N)cc(=O)[nH]2)sc2c1CCCC2 | 0 | 10µM | 0 | ? | 0
Cc1ccc(CNC(=O)CCCN2C(=O)CCn3nc(-c4cccn4C)cc32)cc1 | 0 | - | 0 | 0 | -
CCOC(=O)c1sc(N)c(C(=O)OCC)c1C | ? | 0 | 0 | ? | 0
CCC(=O)OCC(=O)C1(OC(=O)CC)C(C)CC2C3C(Cl)CC4=CC(=O)C=C[C@@]4(C)C3C(O)C[C@@]21C (stereo partly specified) | 0 | - | 0 | - | -
Cc1cccc(N2CCN(C(=O)C3CCN(S(=O)(=O)N4CCOCC4)CC3)CC2)c1C | - | 0 | - | ? | 10µM
SMILES | Vaccinia mCherry | Marburg entry inh | Vaccinia Venus | Lassa entry inh | HCV inh
O=c1c2cc(NC(=S)NCCCN3CCC(Cc4ccccc4)CC3)ccc2nc2n1CCCCC2 | 0 | 7.08µM | ? | ? | ?
O=C(NCCc1ccccn1)C1CC12CCN(C(=O)c1ccccc1Cl)CC2 (stereo unspecified) | 0 | - | 0 | - | -
CCNC(=O)/C(C#N)=C/c1c(N2CCN(c3ccccc3)CC2)nc2c(C)cccn2c1=O | 0 | 0 | 0 | ? | 0
Cc1nc(N2CCN(Cc3ccc(Cl)cc3)CC2)c2oc3ccccc3c2n1 | 0 | ? | 0 | 0 | 8.9µM
C/C=C/c1ccc(OCCCCN(C)Cc2ccccc2)c(OC)c1 | - | - | - | - | 11µM
Cc1ccc(CCNC(=O)c2cn(C)c3ccc(S(=O)(=O)N4CCCCC4)cc3c2=O)cc1 | ? | ? | 0 | 0 | -
Cc1oc2ccc(O)c(CN(C)Cc3ccccc3)c2c1C(=O)Nc1cccc(Cl)c1C | 0 | ? | 0 | ? | -
O=C(NCC(c1ccco1)N1CCCCC1)c1ccc(OCc2ccccc2)cc1 (stereo unspecified) | 0 | 0 | 0 | 0 | 0
O=C(NC1CCCCC1)C(c1cccnc1)N(C(=O)CCl)c1ccc(F)cc1 (stereo unspecified) | 7.9µM | ? | ? | ? | 1.1µM
Oc1c(CN2CCCCC2)ccc2cccnc12 | 8.91µM | ? | ? | 0 | 10µM
CCCCSCCCNC(=O)c1cn(CC)c2ccc(S(=O)(=O)N(C)C3CCCCC3)cc2c1=O | 0 | 0 | 0 | 0 | -
COc1ccc2c(c1)CC/C(=C\Nc1ccc3c(c1)OCO3)C2=O | 0 | ? | 0 | ? | 7.08µM
NN(CCO)C(=S)Nc1ccc(Cl)cc1 | 10µM | 0 | ? | 0 | 0
CCN(CC)CCNC(=O)c1ccc(NC(=O)c2ccc3c(c2)CCC3)cc1 | - | - | - | - | 11µM
CC(=O)Nc1sc2c(c1C(c1ccccc1Cl)N1CCN(CCO)CC1)CCCC2 (stereo unspecified) | 0 | - | 0 | - | 11µM
CCc1ccc(OCC2c3cc(OC)c(OC)cc3CCN2C(=O)COc2ccccc2)cc1 (stereo unspecified) | 0 | - | 0 | ? | -
CN1CC=C2C(C#N)=C(N)C(C#N)(C#N)[C@H](c3ccncc3)[C@H]2C1 | - | 0 | - | - | -
COc1ccccc1NC(=O)N1CC(=O)Nc2sc3c(c2C1c1ccccc1)CCCC3 (stereo unspecified) | 0 | 0 | 0 | 0 | -
CCCc1cc(C(=O)Nc2ccc(C(=O)c3ccc(F)cc3)cc2)n(C)n1 | - | - | - | - | 10µM
Cc1cc2nc(CCN(C(=S)NCC3CCCO3)C3CCCC3)[nH]c2cc1C (stereo unspecified) | - | - | - | - | 11µM
O=C(Nc1ccc(Cc2nc3ccccc3s2)cc1)c1ccncc1 | 0 | ? | 0 | 0 | 10µM
C[N+]1(CC(=O)c2ccccc2)CCc2ccccc2C1 (stereo unspecified) | 0 | - | 0 | - | -
CC(C)Oc1ccc(CNC(=O)CC(c2ccccc2)c2cc(Cl)ccc2O)cc1 (stereo unspecified) | - | ? | - | 7.3µM | ?
Cc1nn(C)cc1CN1CCCC(C(=O)c2ccc(-c3ccccc3)cc2)C1 (stereo unspecified) | 0 | ? | 0 | ? | 4.47µM
Cc1ccc(-n2nc3c(=O)n(C(C)C(=O)NCCC4=CCCCC4)nc(C)c3c2C)cc1 (stereo unspecified) | - | - | - | - | 10µM
SMILES | Vaccinia mCherry | Marburg entry inh | Vaccinia Venus | Lassa entry inh | HCV inh
C=CCOC(=O)C1=C(C)NC(SCC(=O)Nc2ccc(C)c(Cl)c2)=C(C#N)[C@@H]1c1ccco1 | - | 10µM | - | - | -
CCCC(C(=O)NC1CCCC1)N(C(=O)Cn1nnc(-c2ccc(C)o2)n1)C1CCCC1 (stereo unspecified) | - | 26µM | - | ? | 0
O=C(Nc1cccc(C(F)(F)F)c1)c1ccco1 | - | 0 | - | 0 | 10µM
COc1ccc(N(CC(=O)NCCc2ccccc2)S(=O)(=O)c2ccc(OC)c(OC)c2)cc1 | 0 | - | 0 | 6.3µM | -
C=C1C=C(C(F)F)n2ncc(C(=O)NCc3ccc(OC)cc3)c2N1 | 0 | - | 0 | - | -
CC(=O)Nc1ccccc1-c1nc2ccccc2n(Cc2cccc(Br)c2)c1=O | 0 | 0 | 0 | 0 | -
C[C@@H]1CC[C@H]2C(=O)N(Cc3ccccc3)C[C@H](O)CN2[C@H]1c1ccc(Br)cc1 | - | 0 | - | - | -
O=C(CN1C(=O)c2cccc3cccc1c23)Nc1cccc(F)c1 | 0 | ? | 0 | ? | -
COC(=O)C1=C(C)NC(=O)NC1c1ccc(-c2ccc(Cl)cc2)o1 (stereo unspecified) | 0 | - | 0 | - | 8.9µM
O=C(c1ccc(Cl)cc1)C1CCCN(Cc2ccc(Oc3ncccn3)cc2)C1 (stereo unspecified) | - | - | - | - | 11.2µM
